# According to the supplement of paper PMC7411054:
# Where a name gives a salt, the structure may show the parent alone.
# How the values were obtained:
# Experiment in all cases: lowest phenotypically active concentration; higher = less potent
# Conditions in all cases: treatment time: 24 h
# HepG2-TP53BP1-CLTA = test system: HepG2-TP53BP1-CLTA
# Summary of the method: (§1)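 Phenotypic activity depended on meeting both a deviation and a reproducibility criterion. The fifteen gene-edited A549, HepG2 and WPMY1 reporter lines were treated at 0.3, 1, 3 or 9 µM for 24 h, four wells each, then imaged live with features normalised to solvent control wells. Deviation required ≥3 of 4 wells past the 95th percentile of control Euclidean distances, and reproducibility a median replicate Pearson correlation above the 95th percentile of non-replicates.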
# A549-TUBA1B-RELA = test system: A549-TUBA1B-RELA
# Summary of the method: as §1
# HepG2-TUBA1B-RELA = test system: HepG2-TUBA1B-RELA
# Summary of the method: as §1
# WPMY1-TP53BP1-CLTA = test system: WPMY1-TP53BP1-CLTA
# Summary of the method: as §1
# A549-TP53BP1-CLTA = test system: A549-TP53BP1-CLTA
# Summary of the method: as §1
# HepG2-CANX-COX4 = test system: HepG2-CANX-COX4
# Summary of the method: as §1
# HepG2-GM130-SQSTM1 = test system: HepG2-GM130-SQSTM1
# Summary of the method: as §1
# WPMY1-CANX-COX4 = test system: WPMY1-CANX-COX4
# Summary of the method: as §1
# WPMY1-TUBA1B-RELA = test system: WPMY1-TUBA1B-RELA
# Summary of the method: as §1
# A549-CANX-COX4 = test system: A549-CANX-COX4
# Summary of the method: as §1
compound,measurement,setting,value
CCOC(=O)c1c2c3c(cccc3[nH]c1=O)C(=O)c1ccccc1-2,lowest phenotypically active concentration,HepG2-TP53BP1-CLTA,≤ 0.3 µM
O=C(Nc1ccc(CN2CCOCC2)cc1)c1ccc(-c2cccc(Cl)c2)o1,lowest phenotypically active concentration,A549-TUBA1B-RELA,9 µM
same,lowest phenotypically active concentration,HepG2-TUBA1B-RELA,9 µM
Nc1ncnc2c1c(-c1ccc(Oc3ccccc3)cc1)nn2C1CCCC1,lowest phenotypically active concentration,A549-TUBA1B-RELA,3 µM
same,lowest phenotypically active concentration,WPMY1-TP53BP1-CLTA,3 µM
O=C(Nc1ccncc1)c1cc([N+](=O)[O-])ccc1Cl,lowest phenotypically active concentration,A549-TP53BP1-CLTA,9 µM
same,lowest phenotypically active concentration,A549-TUBA1B-RELA,9 µM
same,lowest phenotypically active concentration,HepG2-CANX-COX4,3 µM
same,lowest phenotypically active concentration,HepG2-GM130-SQSTM1,9 µM
same,lowest phenotypically active concentration,HepG2-TP53BP1-CLTA,9 µM
same,lowest phenotypically active concentration,HepG2-TUBA1B-RELA,9 µM
same,lowest phenotypically active concentration,WPMY1-CANX-COX4,9 µM
same,lowest phenotypically active concentration,WPMY1-TUBA1B-RELA,9 µM
CCc1nc(-c2cccc(C)c2)c(-c2ccnc(NC(=O)c3ccccc3)c2)s1,lowest phenotypically active concentration,HepG2-CANX-COX4,1 µM
same,lowest phenotypically active concentration,HepG2-GM130-SQSTM1,1 µM
same,lowest phenotypically active concentration,HepG2-TP53BP1-CLTA,3 µM
same,lowest phenotypically active concentration,HepG2-TUBA1B-RELA,1 µM
same,lowest phenotypically active concentration,WPMY1-TUBA1B-RELA,9 µM
CC(C)(C)c1ccc(C(O)CCCN2CCC(C(O)(c3ccccc3)c3ccccc3)CC2)cc1 (configuration not stated) [terfenadine],lowest phenotypically active concentration,HepG2-TUBA1B-RELA,1 µM
same,lowest phenotypically active concentration,WPMY1-TUBA1B-RELA,3 µM
COc1cc2c(cc1OC)-c1c/c(=N/c3c(C)cc(C)cc3C)n(C)c(=O)n1CC2 [Trequinsin hydrochloride],lowest phenotypically active concentration,HepG2-CANX-COX4,9 µM
same,lowest phenotypically active concentration,WPMY1-CANX-COX4,9 µM
same,lowest phenotypically active concentration,WPMY1-TP53BP1-CLTA,9 µM
same,lowest phenotypically active concentration,WPMY1-TUBA1B-RELA,9 µM
O=S(=O)(c1cccc2cnccc12)N1CCNCC1,lowest phenotypically active concentration,A549-TP53BP1-CLTA,9 µM
same,lowest phenotypically active concentration,A549-TUBA1B-RELA,9 µM
same,lowest phenotypically active concentration,HepG2-CANX-COX4,3 µM
same,lowest phenotypically active concentration,HepG2-GM130-SQSTM1,3 µM
same,lowest phenotypically active concentration,HepG2-TP53BP1-CLTA,9 µM
same,lowest phenotypically active concentration,HepG2-TUBA1B-RELA,3 µM
same,lowest phenotypically active concentration,WPMY1-CANX-COX4,9 µM
same,lowest phenotypically active concentration,WPMY1-TP53BP1-CLTA,9 µM
same,lowest phenotypically active concentration,WPMY1-TUBA1B-RELA,3 µM
COc1ccc(CCc2nc3cc(-c4c(C)noc4C)ccc3n2C[C@H](C)N2CCOCC2)cc1Cl,lowest phenotypically active concentration,HepG2-CANX-COX4,9 µM
same,lowest phenotypically active concentration,HepG2-GM130-SQSTM1,9 µM
same,lowest phenotypically active concentration,HepG2-TP53BP1-CLTA,9 µM
same,lowest phenotypically active concentration,HepG2-TUBA1B-RELA,9 µM
same,lowest phenotypically active concentration,WPMY1-TUBA1B-RELA,9 µM
CN1c2ccc([N+](=O)[O-])cc2N=C(c2ccc(C(=O)O)cc2)c2cc3c(cc21)C(C)(C)CCC3(C)C,lowest phenotypically active concentration,A549-TUBA1B-RELA,9 µM
same,lowest phenotypically active concentration,HepG2-TUBA1B-RELA,9 µM
CC[C@H](CO)Nc1nc(Nc2cccc(-c3ccccn3)c2)c2ncn(C(C)C)c2n1 [(R)-DRF053 dihydrochloride],lowest phenotypically active concentration,HepG2-GM130-SQSTM1,9 µM
same,lowest phenotypically active concentration,HepG2-TP53BP1-CLTA,9 µM
same,lowest phenotypically active concentration,HepG2-TUBA1B-RELA,9 µM
same,lowest phenotypically active concentration,WPMY1-CANX-COX4,9 µM
same,lowest phenotypically active concentration,WPMY1-TUBA1B-RELA,9 µM
CNC(=O)c1cc(Oc2ccc(NC(=O)Nc3ccc(Cl)c(C(F)(F)F)c3)c(F)c2)ccn1 [regorafenib],lowest phenotypically active concentration,A549-TP53BP1-CLTA,9 µM
same,lowest phenotypically active concentration,HepG2-CANX-COX4,3 µM
same,lowest phenotypically active concentration,HepG2-GM130-SQSTM1,≤ 0.3 µM
same,lowest phenotypically active concentration,HepG2-TP53BP1-CLTA,≤ 0.3 µM
same,lowest phenotypically active concentration,HepG2-TUBA1B-RELA,≤ 0.3 µM
same,lowest phenotypically active concentration,WPMY1-TP53BP1-CLTA,9 µM
N#Cc1ccc2ncnc(NCCc3ccccc3)c2c1 [Senexin A],lowest phenotypically active concentration,HepG2-CANX-COX4,9 µM
same,lowest phenotypically active concentration,WPMY1-CANX-COX4,3 µM
same,lowest phenotypically active concentration,WPMY1-TUBA1B-RELA,3 µM
CCC(=O)N1CCOc2c(cc(-c3ccc(OC)c(OC)c3)cc2OC[C@H]2CCCN(C)C2)C1,lowest phenotypically active concentration,A549-TUBA1B-RELA,9 µM
same,lowest phenotypically active concentration,HepG2-CANX-COX4,9 µM
same,lowest phenotypically active concentration,HepG2-TUBA1B-RELA,9 µM
same,lowest phenotypically active concentration,WPMY1-CANX-COX4,9 µM
Cc1nc2sccn2c(=O)c1CCN1CCC(=C(c2ccc(F)cc2)c2ccc(F)cc2)CC1 [Ritanserin],lowest phenotypically active concentration,HepG2-GM130-SQSTM1,9 µM
same,lowest phenotypically active concentration,HepG2-TUBA1B-RELA,9 µM
C[C@@H]1CCN(C(=O)CC#N)C[C@@H]1N(C)c1ncnc2[nH]ccc12,lowest phenotypically active concentration,HepG2-CANX-COX4,9 µM
same,lowest phenotypically active concentration,HepG2-GM130-SQSTM1,9 µM
same,lowest phenotypically active concentration,HepG2-TP53BP1-CLTA,9 µM
N=C(N)NC(=N)NCCc1ccccc1 [phenformin],lowest phenotypically active concentration,A549-CANX-COX4,9 µM
CCc1ccc(/C=C/C(=O)Nc2ccc(C(C)=O)cc2)o1 [Heclin],lowest phenotypically active concentration,A549-TUBA1B-RELA,9 µM
Cn1cc(-c2ccc3nnc(Sc4ccc5ncccc5c4)n3n2)cn1,lowest phenotypically active concentration,A549-CANX-COX4,1 µM
same,lowest phenotypically active concentration,A549-TP53BP1-CLTA,1 µM
CC(C)(C)c1ccc(S(=O)(=O)/C=C/C#N)cc1,lowest phenotypically active concentration,HepG2-GM130-SQSTM1,9 µM
same,lowest phenotypically active concentration,HepG2-TUBA1B-RELA,9 µM
same,lowest phenotypically active concentration,WPMY1-CANX-COX4,9 µM
same,lowest phenotypically active concentration,WPMY1-TP53BP1-CLTA,9 µM
Cc1cccc(-c2nn(C(=S)Nc3ccccc3)cc2-c2ccnc3ccccc23)n1,lowest phenotypically active concentration,A549-CANX-COX4,9 µM
same,lowest phenotypically active concentration,A549-TUBA1B-RELA,3 µM
same,lowest phenotypically active concentration,HepG2-CANX-COX4,3 µM
same,lowest phenotypically active concentration,HepG2-GM130-SQSTM1,9 µM
same,lowest phenotypically active concentration,HepG2-TP53BP1-CLTA,9 µM
same,lowest phenotypically active concentration,HepG2-TUBA1B-RELA,9 µM
same,lowest phenotypically active concentration,WPMY1-CANX-COX4,9 µM
same,lowest phenotypically active concentration,WPMY1-TP53BP1-CLTA,1 µM
same,lowest phenotypically active concentration,WPMY1-TUBA1B-RELA,9 µM
COc1cc(C)c(/C=C/C(C)=C/C=C/C(C)=C/C(=O)O)c(C)c1C [acitretin],lowest phenotypically active concentration,WPMY1-CANX-COX4,9 µM
Cc1cc(C(C)Nc2ccccc2)c2nc(N3CCOCC3)cc(=O)n2c1 (configuration not stated),lowest phenotypically active concentration,WPMY1-CANX-COX4,9 µM
Cc1cccc(-c2n[nH]cc2-c2ccc(F)c(-c3cnn(CCO)c3)c2)n1,lowest phenotypically active concentration,HepG2-CANX-COX4,9 µM
same,lowest phenotypically active concentration,HepG2-TP53BP1-CLTA,9 µM
same,lowest phenotypically active concentration,WPMY1-CANX-COX4,9 µM
same,lowest phenotypically active concentration,WPMY1-TP53BP1-CLTA,9 µM
same,lowest phenotypically active concentration,WPMY1-TUBA1B-RELA,9 µM
